Laboratory results taken from PubChem BioAssay (EPA / NIEHS).
Calls of active or inactive are those of the source. Rule for the calls: active = hit-call score of the fitted dose curve at least 0.9, where 1 is the maximum; inactive = score below 0.9.

Read-out: Glutamate-cysteine ligase catalytic (GCLC), GCLC (gene 2729)
Experiment: LTEA_HepaRG_GCLC: Life Technologies and Expression Analysis (LTEA) Assay for Glutamate-cysteine ligase catalytic (GCLC) using HepaRG (AID 2283498)
Details: mRNA level, 48 h; actives raise or lower the signal
Experimental: LTEA_HepaRG is a cell based, multiplexed-readout assay that uses HepaRG, a human liver cell line, with measurements taken at 48 hours after chemical dosing on a 96-well plate.LTEA_HepaRG_GCLC is one of 102 assay component(s) measured in the LTEA HepaRG cell culture assay. It is a marker of Oxidative Stress.Data from the assay component LTEA_HepaRG_GCLC was analyzed into 1 endpoint. This assay endpoint, LTEA_HepaRG_GCLC, was analyzed with bidirectional fitting relative to DMSO as the negative control and baseline of activity. Using a type of inducible reporter, measures of mRNA induction for gain or loss-of-signal activity can be used to understand regulation of transcription factor activity. To generalize the intended target to other relatable targets, this assay endpoint is annotated to the ligase intended target family, where the subfamily is C-N ligase.
A total of 1060 chemcials from the ToxCast library were tested in eight-point concentration-response experiments. Cell culture and cytotoxicity assays were conducted at Thermo Fisher Scientific's Custom Services facility (Madison, WI). A single lot of human HepaRG cells (Thermo Fisher Scientific, Frederick, MD) was used for the cell culture experiments. 96-well format collagen type I coated plates of human HepaRG cells were prepared using established methods. Briefly, cryopreserved HepaRG cells were thawed, plated at a density of approximately 100,000 cells/well in HepaRG Thaw, Plate, and General Purpose media (HPRG770, Thermo Fisher Scientific), and incubated for 48 hours. 0.5% DMSO was selected as vehicle control to balance the requisite need of DMSO in HepaRG cultures to maintain differentiation (for example, baseline metabolism, proportions of hepatocytes vs. cholangiocytes), while enabling further hepatic receptor pathway activation (for example, PXR and CAR) in response to chemical exposure. 48 hours after plating, the culture medium was replaced with HepaRG Serum-Free Incudtion Media. Cells were exposed to each test chemical in duplicate and maintained in CO2 incubators for another 48 hours. Chemical plates were thawed to room temperature and 200x concentrations of treatment groups were prepared. 8-point conentration-reponse curves were made with the highest exposure at 100 uM, followed by half-log dilutions, all in 0.5% DMSO. Each test plate contained variouse controls, induction positive controls (1mM phenobarbital), cytotoxicity positive controls ([…] aflatoxin B1), vehicle controls (0.5% DMSO), and total lysis controls (0.5% DMSO). Cell morphology images were taken using an Essen IncuCyte FLR automated microscope, with six 96-well plates imaged in about 24 minutes. Images were captured and exported and JPEG files. Spent culture media was transfered to black-well plates for the LDH assay, and remaining media was sorted at -80 C for later use. Cells were treated with RLT buffer and frozen until shipped for gene expression analysis. Total RNA was isolated from the cell suspension in 75 uL of Buffer RLT (Qiagen, Germantown, MD 20874) by Quintiles/Expression Analysis (Durham, NC) using a custom isolation procedure. Total RNA from each plate well was transferred to a preamplification plate. Fluidigm's 96.96 Dynamic ArrayTM (Fluidigm, Amsterdam, the Netherlands) technology was used for gene expression analyses by quantitative reverse transcription polymerase chain reaction (qRT-PCR, performed by Quintiles/Expression Analysis, Durham, NC)89. Standard TaqManTM Assays (Applied Biosystems/ThermoFisher Scientific, Foster City, CA) were used to assess the expression of 93 genes selected based on their selectivity and sensitivity to important hepatic receptors known to be modulated by environmental chemicals; importance in human hepatocyte functionality; and hepatotoxicity. […]

outcome, inactive:
CN(Cc1cnc2nc(N)nc(N)c2n1)c1ccc(C(=O)N[C@@H](CCC(=O)O)C(=O)O)cc1
CCCCCCCCCCCCOS(=O)(=O)O
CN(C)CCOC(c1ccccc1)c1ccccc1
CCCCC=O
CCCCC(CC)C(=O)O (stereo unspecified)
O=C(c1ccccc1)c1ccccc1
CCC(C)c1ccccc1O (stereo unspecified)
CS(=O)(=O)c1ccc([C@@H](CC2CCCC2)C(=O)Nc2cnccn2)cc1Cl
CC(=O)Nc1ccc(O)cc1
CCCCCCCCCCCCCCC
O=C1NS(=O)(=O)c2ccccc21
OCC(CO)(CBr)CBr

AC50, active:
CCCCc1oc2ccccc2c1C(=O)c1cc(I)c(OCCN(CC)CC)c(I)c1 67.4 µM
N=C(N)c1ccc(OCCCCCOc2ccc(C(=N)N)cc2)cc1 27.9 µM
Cc1[nH]nc2c1N=C(c1ccccc1Cl)c1cc([N+](=O)[O-])ccc1N2 2.83 µM
O=C(CCCN1CCC(O)(c2ccc(Cl)cc2)CC1)c1ccc(F)cc1 77.1 µM
